Measurements: the supplement of paper PMC9492666
Structures can show the parent of a compound that is named as a salt.

Key:
HCC1937 = assay: relative cell viability, compound + erastin, vs DMSO (fraction of DMSO control); higher = less growth inhibition; conditions: 72 h
MDA-MB-231 = assay: as above; conditions: 72 h
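Note: viability read by CCK-8 kit in 96-well plates, part of a combination screen pairing lipid-metabolism-targeting compounds with erastin.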

Compound: COc1cc(O)c2c(c1)O[C@H](c1ccc(O)cc1)CC2=O [Sakuranetin] + CCOc1ccccc1-n1c(C(C)N2CCN(C(=O)COc3ccc(Cl)cc3)CC2)nc2ccccc2c1=O [erastin]
- relative cell viability (HCC1937): 0.648
- relative cell viability (MDA-MB-231): 0.527

Compound: CC(C)[C@H](N=C(NS(=O)(=O)c1ccc(Cl)cc1)N1C[C@H](c2ccccc2)C(c2ccc(Cl)cc2)=N1)C(N)=O + CCOc1ccccc1-n1c(C(C)N2CCN(C(=O)COc3ccc(Cl)cc3)CC2)nc2ccccc2c1=O [erastin]
- relative cell viability (HCC1937): 0.483
- relative cell viability (MDA-MB-231): 0.429

Compound: Cc1cc(SCc2sc(-c3ccc(C(F)(F)F)c(F)c3)nc2C)ccc1OCC(=O)O + CCOc1ccccc1-n1c(C(C)N2CCN(C(=O)COc3ccc(Cl)cc3)CC2)nc2ccccc2c1=O [erastin]
- relative cell viability (HCC1937): 0.849
- relative cell viability (MDA-MB-231): 0.799

Compound: CCCCCCS(=O)(=O)NC(=O)c1ccc(CSCc2ccc(-c3ccccc3)cc2)cc1 + CCOc1ccccc1-n1c(C(C)N2CCN(C(=O)COc3ccc(Cl)cc3)CC2)nc2ccccc2c1=O [erastin]
- relative cell viability (HCC1937): 0.705
- relative cell viability (MDA-MB-231): 0.733

Compound: O=C(Nc1cccnc1)N1CCC(Cc2cccc(Oc3ccc(C(F)(F)F)cn3)c2)CC1 + CCOc1ccccc1-n1c(C(C)N2CCN(C(=O)COc3ccc(Cl)cc3)CC2)nc2ccccc2c1=O [erastin]
- relative cell viability (HCC1937): 0.663
- relative cell viability (MDA-MB-231): 0.374

Compound: O=C(c1ccc(NS(=O)(=O)c2cccc3cccnc23)cc1)N1CCN(CC2CC2)CC1 [Mitapivat] + CCOc1ccccc1-n1c(C(C)N2CCN(C(=O)COc3ccc(Cl)cc3)CC2)nc2ccccc2c1=O [erastin]
- relative cell viability (HCC1937): 0.596
- relative cell viability (MDA-MB-231): 0.638

Compound: COc1ccc2c(c1)CCC1C2CCC2(C)C(NCCCCCCN3C(=O)C=CC3=O)CCC12 (stereo not given) + CCOc1ccccc1-n1c(C(C)N2CCN(C(=O)COc3ccc(Cl)cc3)CC2)nc2ccccc2c1=O [erastin]
- relative cell viability (HCC1937): 0.47
- relative cell viability (MDA-MB-231): 0.67

Compound: O=C(NN1CCCCC1)c1nn(-c2ccc(Cl)cc2Cl)c(-c2ccc(C#Cc3ccc(C(F)(F)F)cc3)s2)c1CNS(=O)(=O)N1CCCC1 + CCOc1ccccc1-n1c(C(C)N2CCN(C(=O)COc3ccc(Cl)cc3)CC2)nc2ccccc2c1=O [erastin]
- relative cell viability (HCC1937): 0.496
- relative cell viability (MDA-MB-231): 0.395

Compound: COc1ccc(/C=C/c2cc(O)cc(O[C@@H]3O[C@H](CO)[C@@H](O)[C@H](O)[C@H]3O)c2)cc1 [Deoxyrhapontin] + CCOc1ccccc1-n1c(C(C)N2CCN(C(=O)COc3ccc(Cl)cc3)CC2)nc2ccccc2c1=O [erastin]
- relative cell viability (HCC1937): 0.576
- relative cell viability (MDA-MB-231): 0.699

Compound: CCCCCCCCCCC[C@@H](C[C@@H]1OC(=O)[C@H]1CCCCCC)OC(=O)[C@H](CC(C)C)NC=O [Orlistat] + CCOc1ccccc1-n1c(C(C)N2CCN(C(=O)COc3ccc(Cl)cc3)CC2)nc2ccccc2c1=O [erastin]
- relative cell viability (HCC1937): 0.725
- relative cell viability (MDA-MB-231): 0.52

Compound: O=P(O)(O)OC(CO)CO [β-Glycerol phosphate disodium salt pentahydrate] + CCOc1ccccc1-n1c(C(C)N2CCN(C(=O)COc3ccc(Cl)cc3)CC2)nc2ccccc2c1=O [erastin]
- relative cell viability (HCC1937): 0.614
- relative cell viability (MDA-MB-231): 0.527

Compound: CC(C)c1onc(-c2c(Cl)cccc2Cl)c1COc1ccc(/C=C/c2cccc(C(=O)O)c2)c(Cl)c1 + CCOc1ccccc1-n1c(C(C)N2CCN(C(=O)COc3ccc(Cl)cc3)CC2)nc2ccccc2c1=O [erastin]
- relative cell viability (HCC1937): 0.722
- relative cell viability (MDA-MB-231): 0.762

Compound: Cc1ccc(Oc2nc3cc(-c4ccc(-c5ccccc5)cc4)c(Cl)cc3[nH]2)cc1C(=O)O + CCOc1ccccc1-n1c(C(C)N2CCN(C(=O)COc3ccc(Cl)cc3)CC2)nc2ccccc2c1=O [erastin]
- relative cell viability (HCC1937): 0.553
- relative cell viability (MDA-MB-231): 0.629

Compound: CCCc1c(-c2ccccc2)[nH]n(-c2ccccn2)c1=O [APX-115 free base] + CCOc1ccccc1-n1c(C(C)N2CCN(C(=O)COc3ccc(Cl)cc3)CC2)nc2ccccc2c1=O [erastin]
- relative cell viability (HCC1937): 0.615
- relative cell viability (MDA-MB-231): 0.625

Compound: C[C@H](CCOc1cccc(CC(=O)O)c1)N(Cc1cccc(C(F)(F)F)c1Cl)CC(c1ccccc1)c1ccccc1 + CCOc1ccccc1-n1c(C(C)N2CCN(C(=O)COc3ccc(Cl)cc3)CC2)nc2ccccc2c1=O [erastin]
- relative cell viability (HCC1937): 0.602
- relative cell viability (MDA-MB-231): 0.384

Compound: COC(=O)c1sccc1S(=O)(=O)Nc1ccc(Nc2ccccc2)cc1OC + CCOc1ccccc1-n1c(C(C)N2CCN(C(=O)COc3ccc(Cl)cc3)CC2)nc2ccccc2c1=O [erastin]
- relative cell viability (HCC1937): 0.529
- relative cell viability (MDA-MB-231): 1.1

Compound: Cn1c2cc([S+](C)[O-])sc2c2cnn(Cc3cccc(N)c3)c(=O)c21 (stereo not given) + CCOc1ccccc1-n1c(C(C)N2CCN(C(=O)COc3ccc(Cl)cc3)CC2)nc2ccccc2c1=O [erastin]
- relative cell viability (HCC1937): 0.61
- relative cell viability (MDA-MB-231): 0.745

Compound: O=C(O)C(O)Cc1ccc(O)c(O)c1 (stereo not given) [Sodium Danshensu] + CCOc1ccccc1-n1c(C(C)N2CCN(C(=O)COc3ccc(Cl)cc3)CC2)nc2ccccc2c1=O [erastin]
- relative cell viability (HCC1937): 0.746
- relative cell viability (MDA-MB-231): 0.968

Compound: Nc1ncnc2c1ncn2C1OC(COP(=O)(O)O)C(O)C1O (stereo not given) [Adenosine 5'-monophosphate monohydrate] + CCOc1ccccc1-n1c(C(C)N2CCN(C(=O)COc3ccc(Cl)cc3)CC2)nc2ccccc2c1=O [erastin]
- relative cell viability (HCC1937): 0.97
- relative cell viability (MDA-MB-231): 1.07

Compound: C[C@H](CCC(=O)O)[C@H]1CC[C@H]2[C@@H]3C[C@H](O)[C@@H]4C[C@H](O)CC[C@]4(C)[C@H]3CC[C@]12C [Hyodeoxycholic acid] + CCOc1ccccc1-n1c(C(C)N2CCN(C(=O)COc3ccc(Cl)cc3)CC2)nc2ccccc2c1=O [erastin]
- relative cell viability (HCC1937): 0.767
- relative cell viability (MDA-MB-231): 0.881

Compound: CC(C)=CCC[C@](C)(O[C@@H]1O[C@H](CO)[C@@H](O)[C@H](O)[C@H]1O)[C@H]1CC[C@]2(C)[C@@H]1[C@H](O)C[C@@H]1[C@@]3(C)CC[C@H](O[C@@H]4O[C@H](CO)[C@@H](O)[C@H](O)[C@H]4O[C@@H]4O[C@H](CO)[C@@H](O)[C@H](O)[C@H]4O)C(C)(C)[C@@H]3CC[C@]12C [Ginsenoside Rd] + CCOc1ccccc1-n1c(C(C)N2CCN(C(=O)COc3ccc(Cl)cc3)CC2)nc2ccccc2c1=O [erastin]
- relative cell viability (HCC1937): 0.355
- relative cell viability (MDA-MB-231): 0.317

Compound: CCC1C(O)C2C3CCC(C(C)CCO)C3(C)CCC2C2(C)CCC(O)CC12 (stereo not given) + CCOc1ccccc1-n1c(C(C)N2CCN(C(=O)COc3ccc(Cl)cc3)CC2)nc2ccccc2c1=O [erastin]
- relative cell viability (HCC1937): 0.656
- relative cell viability (MDA-MB-231): 0.58

Compound: O=C1C=CC[C@@H]2[C@H]3CCCN4CCC[C@@H](CN12)[C@@H]34 [Sophocarpine] + CCOc1ccccc1-n1c(C(C)N2CCN(C(=O)COc3ccc(Cl)cc3)CC2)nc2ccccc2c1=O [erastin]
- relative cell viability (HCC1937): 0.705
- relative cell viability (MDA-MB-231): 0.856

Compound: O=C(NCCS(=O)(=O)c1ccc(C(F)(F)F)cn1)c1ccc(Cl)cc1 + CCOc1ccccc1-n1c(C(C)N2CCN(C(=O)COc3ccc(Cl)cc3)CC2)nc2ccccc2c1=O [erastin]
- relative cell viability (HCC1937): 0.511
- relative cell viability (MDA-MB-231): 0.503

Compound: O=C(O)Cc1cccc(OCCCN(Cc2cccc(C(F)(F)F)c2Cl)CC(c2ccccc2)c2ccccc2)c1 + CCOc1ccccc1-n1c(C(C)N2CCN(C(=O)COc3ccc(Cl)cc3)CC2)nc2ccccc2c1=O [erastin]
- relative cell viability (HCC1937): 0.855
- relative cell viability (MDA-MB-231): 0.478

Compound: O=c1cc(-c2ccc(O)c(-c3c(O)cc(O)c4c(=O)cc(-c5ccc(O)cc5)oc34)c2)oc2cc(O)cc(O)c12 [Amentoflavone] + CCOc1ccccc1-n1c(C(C)N2CCN(C(=O)COc3ccc(Cl)cc3)CC2)nc2ccccc2c1=O [erastin]
- relative cell viability (HCC1937): 0.438
- relative cell viability (MDA-MB-231): 0.715

Compound: CC1=C(C)C(=O)C(C(CCCCCC(=O)O)c2ccccc2)=C(C)C1=O (stereo not given) [Seratrodast] + CCOc1ccccc1-n1c(C(C)N2CCN(C(=O)COc3ccc(Cl)cc3)CC2)nc2ccccc2c1=O [erastin]
- relative cell viability (HCC1937): 0.851
- relative cell viability (MDA-MB-231): 0.567

Compound: O=C(O)CCCc1cc2cc(Cl)ccc2n1S(=O)(=O)c1ccc2ncsc2c1 [Lanifibranor] + CCOc1ccccc1-n1c(C(C)N2CCN(C(=O)COc3ccc(Cl)cc3)CC2)nc2ccccc2c1=O [erastin]
- relative cell viability (HCC1937): 0.672
- relative cell viability (MDA-MB-231): 0.886

Compound: O=C(O)CCn1c2c(c3ccccc31)C[C@H](NS(=O)(=O)c1ccc(F)cc1)CC2 [Ramatroban] + CCOc1ccccc1-n1c(C(C)N2CCN(C(=O)COc3ccc(Cl)cc3)CC2)nc2ccccc2c1=O [erastin]
- relative cell viability (HCC1937): 0.494
- relative cell viability (MDA-MB-231): 0.806

Compound: COc1ccc(Nc2ccn(-c3ccccc3)n2)cc1 + CCOc1ccccc1-n1c(C(C)N2CCN(C(=O)COc3ccc(Cl)cc3)CC2)nc2ccccc2c1=O [erastin]
- relative cell viability (HCC1937): 0.686
- relative cell viability (MDA-MB-231): 0.902

Compound: O=C(Nc1cnccc1Cl)N1CCN(Cc2ccc3c(c2)OC(F)(F)O3)CC1 + CCOc1ccccc1-n1c(C(C)N2CCN(C(=O)COc3ccc(Cl)cc3)CC2)nc2ccccc2c1=O [erastin]
- relative cell viability (HCC1937): 0.486
- relative cell viability (MDA-MB-231): 0.646

Compound: COc1ccc2c(=O)c(-c3ccccc3)coc2c1 [7-Methoxyisoflavone] + CCOc1ccccc1-n1c(C(C)N2CCN(C(=O)COc3ccc(Cl)cc3)CC2)nc2ccccc2c1=O [erastin]
- relative cell viability (HCC1937): 0.443
- relative cell viability (MDA-MB-231): 0.68

Compound: CN(CCOc1ccc(CC2SC(=O)NC2=O)cc1)c1ccccn1 (stereo not given) [Rosiglitazone] + CCOc1ccccc1-n1c(C(C)N2CCN(C(=O)COc3ccc(Cl)cc3)CC2)nc2ccccc2c1=O [erastin]
- relative cell viability (HCC1937): 0.999
- relative cell viability (MDA-MB-231): 0.697

Compound: O=C(NCCN1CCC2(CC1)C(=O)NCN2c1ccccc1)c1ccc2ccccc2c1 + CCOc1ccccc1-n1c(C(C)N2CCN(C(=O)COc3ccc(Cl)cc3)CC2)nc2ccccc2c1=O [erastin]
- relative cell viability (HCC1937): 0.392
- relative cell viability (MDA-MB-231): 0.589

Compound: O=C(/C=C/c1ccc(/C=C/C(=O)Nc2ccc(C3=NCCN3)cc2)cc1)Nc1ccc(C2=NCCN2)cc1 + CCOc1ccccc1-n1c(C(C)N2CCN(C(=O)COc3ccc(Cl)cc3)CC2)nc2ccccc2c1=O [erastin]
- relative cell viability (HCC1937): 0.554
- relative cell viability (MDA-MB-231): 0.346
